The target in experiment [1] is Estrogen receptor (Homo sapiens) (UniProt P03372). The experiment in a line: qHTS assay for small molecule agonists of estrogen receptor alpha signaling (AID 588514; calls by dose curve;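 note: 0% = vehicle only and 100% = reference agonist; nearly all actives have a fitted effect of over 70% in size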). The conditions noted are these: ER-alpha-UAS-bla HEK293, beta-lactamase ratio, 18 h; series mostly up to 76.8 µM. An outline of the steps: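 Read-out: CCF4 fluorescence from a beta-lactamase reporter in ER-alpha-UAS-bla HEK 293 cells after 18 hrs of compound exposure at 37 C. Normalized to 20 nM 17-beta-estradiol (100%) and DMSO (0%).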
Chain of Estrogen receptor (Homo sapiens) (P03372 whole entry, looked up): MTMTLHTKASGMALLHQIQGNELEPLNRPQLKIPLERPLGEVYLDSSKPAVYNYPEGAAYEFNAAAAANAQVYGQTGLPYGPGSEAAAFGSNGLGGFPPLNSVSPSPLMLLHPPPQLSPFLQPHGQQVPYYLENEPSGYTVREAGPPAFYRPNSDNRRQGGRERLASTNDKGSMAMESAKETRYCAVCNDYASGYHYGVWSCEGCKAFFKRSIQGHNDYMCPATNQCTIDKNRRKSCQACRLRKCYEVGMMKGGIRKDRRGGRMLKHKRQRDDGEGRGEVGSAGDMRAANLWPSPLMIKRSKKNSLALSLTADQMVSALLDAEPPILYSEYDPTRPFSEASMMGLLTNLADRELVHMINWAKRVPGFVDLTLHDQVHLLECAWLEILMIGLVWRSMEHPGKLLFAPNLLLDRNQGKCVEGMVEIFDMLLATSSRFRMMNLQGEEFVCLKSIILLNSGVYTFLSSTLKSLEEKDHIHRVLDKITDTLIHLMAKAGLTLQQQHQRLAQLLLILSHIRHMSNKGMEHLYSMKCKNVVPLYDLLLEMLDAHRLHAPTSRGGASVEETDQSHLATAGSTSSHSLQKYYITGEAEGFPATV

The target in experiment [2] is Peroxisome proliferator-activated receptor delta (Homo sapiens) (UniProt Q03181). The experiment in a line: qHTS assay for small molecule antagonists of peroxisome proliferator-activated receptor delta signaling (AID 588535; active = well fitted inhibition curve with a large enough effect in the signal ratio, with a control signal flat, not every such curve was filed as active; the % refers to the signal ratio). The conditions noted are these: HEK293T PPARd-UAS-bla, beta-lactamase FRET ratio, 18 h; series mostly up to 76.7 µM. An outline of the steps:
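Antagonist-mode qHTS using GeneBLAzer PPAR-delta-UAS-bla HEK293T cells; compound exposure 18 hrs at 37 C over a titration. Ratiometric CCF4 fluorescence at 460/530 nm; concentration-response points fitted to the Hill equation.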
For orientation: qHTS replaces the single test concentration by a dilution series.

Experiment [3] is described as follows: qHTS assay for small molecule agonists of retinoid X receptor alpha signaling (AID 588544). The following applies: HEK293T RXRa-UAS-bla, beta-lactamase reporter, 18 h; 530 nm emission.
Experiment [4] concerns the target Androgen receptor (Homo sapiens) (UniProt P10275). Nature of the experiment: qHTS assay for small molecule agonists of androgen receptor signaling (AID 588515; active = well fitted curve in the direction sought with a large enough effect in the signal ratio, with a control signal flat; the % refers to the signal ratio; note: % is set by controls: 0 for no effect and ±100 for the full control effect). The conditions noted are these: AR-UAS-bla HEK293, beta-lactamase ratio, agonist 16 h; stronger effect = higher value. An outline of the steps:
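Stimulation of an AR-responsive β-lactamase reporter in GripTite HEK293 cells was measured after 16 h compound exposure at 37 °C, via CCF4 fluorescence after 2 h RT. EC50 from Hill fits, normalized to R1881 at 30 nM.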

The target is the same in experiment [5]. The experiment in a line: qHTS assay for small molecule antagonists of androgen receptor signaling (AID 588516; active = well fitted curve in the direction sought with a large enough effect in the signal ratio, with a control signal flat, not every such curve was filed as active; the % refers to the signal ratio; note: % is set by controls: 0 for no effect and ±100 for the full control effect). The following applies: AR-UAS-bla HEK293, beta-lactamase ratio, antagonist mode, 16 h; series mostly up to 76.8 µM. An outline of the steps: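 Cells were plated and incubated 5 h, compounds added in titration, then R1881 (10 nM final) as agonist. After 16 h at 37 C, CCF4 substrate was loaded for 2 h at room temperature and fluorescence measured.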

Experiment [6] has as its target Glucocorticoid receptor (Homo sapiens) (UniProt P04150). Nature of the experiment: qHTS assay for small molecule antagonists of glucocorticoid receptor signaling (AID 588533; active = well fitted inhibition curve with a large enough effect in the signal ratio, with a control signal flat, not every such curve was filed as active; the % refers to the signal ratio;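 note: cells stimulated with 2 nM dexamethasone as agonist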; note: potency is the fitted concentration of half-maximal effect). The following applies: HeLa MMTV-bla, GRE beta-lactamase ratio, antagonist mode, 18 h; series mostly up to 76.8 µM. An outline of the steps: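 Antagonist-mode qHTS: compound titrations added to GRE-bla HeLa cells, then dexamethasone 2 nM final; 18 h, 37 C. CCF4 FRET fluorescence normalized to dexamethasone and DMSO; IC50 from Hill fit.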

The target in experiment [7] is Peroxisome proliferator-activated receptor gamma (Homo sapiens) (UniProt P37231). Nature of the experiment: qHTS assay for small molecule agonists of peroxisome proliferator-activated receptor gamma signaling (AID 588536; active = well fitted curve in the direction sought with a large enough effect in the signal ratio, with a control signal flat, not every such curve was filed as active; the % refers to the signal ratio;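 note: 0% = DMSO basal wells and 100% = rosiglitazone at 2 µM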). The conditions noted are these: HEK293 PPARg-UAS-bla, beta-lactamase ratio, 16 h; series mostly up to 76.7 µM. An outline of the steps:
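This is an agonist-mode beta-lactamase reporter assay in HEK293 PPAR-gamma-UAS-bla cells with 1% charcoal/dextran FBS. Compound titrations ran 16 h at 37 C before CCF4 detection. EC50 and efficacy are Hill fits scaled to 2 uM rosiglitazone (100%) and DMSO basal.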

For experiment [8] the target is unchanged. Nature of the experiment: qHTS assay for small molecule antagonists of peroxisome proliferator-activated receptor gamma signaling (AID 588537; active = well fitted inhibition curve with a large enough effect in the signal ratio, with a control signal flat, not every such curve was filed as active; the % refers to the signal ratio; note: potency is the fitted concentration of half-maximal effect). The following applies: HEK293 PPARg-UAS-bla, beta-lactamase ratio, antagonist mode; series mostly up to 76.8 µM. An outline of the steps: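 Cell-based beta-lactamase assay; GW9662 served as the antagonist control. Stimulation used rosiglitazone, final 50 nM, 16 h, 37 C.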

Experiment [9] concerns the target Nuclear receptor subfamily 1 group I member 2 (Rattus norvegicus) (UniProt Q9R1A7). The experiment in a line: qHTS assay for small molecule activators of the rat pregnane X receptor (rPXR) signaling pathway (AID 651751). Note: 0% is about no effect. The conditions noted are these: rPXR reporter cells, luciferase (One-Glo), 24 h.
Experiment [10] in a line: qHTS assay for small molecule activators of the human pregnane X receptor (PXR) signaling pathway (AID 720659). Note: 0% is about no effect. The following applies: DPX-2 HepG2 CYP3A4-luciferase, 24 h; series mostly up to 92.3 µM.
Experiment [11] is described as follows: qHTS assay for small molecule agonists of the antioxidant response element (ARE) signaling pathway (AID 651741; active = well fitted activation curve with a large enough effect in the signal ratio; the % refers to the signal ratio; note: potency is the fitted concentration of half-maximal effect; for activation: % of control where 0% means no effect). The conditions noted are these: HepG2 ARE-bla reporter, beta-lactamase FRET ratio, 16 h; series mostly up to 96 µM. The procedure, abridged: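 Agonist activity is measured as ARE-driven beta-lactamase expression in a stable HepG2 reporter line, using 16 h compound treatment at 37 C and a FRET substrate fluorescence readout after 2 h.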

Values joined by “and” are separate entries in the source; they are usually repeats but may differ in a detail not shown here. Equal entries are not always repeated. Results filed as inconclusive are left out. Some compounds were tested as several samples or in several runs, with calls that do not always agree. Active and inactive are the calls of the source. Unless noted, the rule behind the calls is not given here.

Chain of Peroxisome proliferator-activated receptor gamma (Homo sapiens) (P37231 whole entry, looked up): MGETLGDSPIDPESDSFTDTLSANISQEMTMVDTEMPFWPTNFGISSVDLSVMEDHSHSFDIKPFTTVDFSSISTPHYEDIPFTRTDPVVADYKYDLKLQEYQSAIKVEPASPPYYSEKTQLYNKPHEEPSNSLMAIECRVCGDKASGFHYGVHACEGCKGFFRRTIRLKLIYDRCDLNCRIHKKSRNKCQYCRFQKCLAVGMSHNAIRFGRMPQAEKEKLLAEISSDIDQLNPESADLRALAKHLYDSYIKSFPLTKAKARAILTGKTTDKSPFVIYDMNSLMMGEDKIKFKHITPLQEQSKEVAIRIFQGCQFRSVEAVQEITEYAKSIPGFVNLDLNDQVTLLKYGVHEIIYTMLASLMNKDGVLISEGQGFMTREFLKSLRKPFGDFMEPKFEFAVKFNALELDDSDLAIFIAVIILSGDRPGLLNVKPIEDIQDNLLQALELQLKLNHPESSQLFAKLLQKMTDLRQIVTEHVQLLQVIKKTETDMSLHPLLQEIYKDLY
Chain of Androgen receptor (Homo sapiens) (P10275 whole entry, looked up): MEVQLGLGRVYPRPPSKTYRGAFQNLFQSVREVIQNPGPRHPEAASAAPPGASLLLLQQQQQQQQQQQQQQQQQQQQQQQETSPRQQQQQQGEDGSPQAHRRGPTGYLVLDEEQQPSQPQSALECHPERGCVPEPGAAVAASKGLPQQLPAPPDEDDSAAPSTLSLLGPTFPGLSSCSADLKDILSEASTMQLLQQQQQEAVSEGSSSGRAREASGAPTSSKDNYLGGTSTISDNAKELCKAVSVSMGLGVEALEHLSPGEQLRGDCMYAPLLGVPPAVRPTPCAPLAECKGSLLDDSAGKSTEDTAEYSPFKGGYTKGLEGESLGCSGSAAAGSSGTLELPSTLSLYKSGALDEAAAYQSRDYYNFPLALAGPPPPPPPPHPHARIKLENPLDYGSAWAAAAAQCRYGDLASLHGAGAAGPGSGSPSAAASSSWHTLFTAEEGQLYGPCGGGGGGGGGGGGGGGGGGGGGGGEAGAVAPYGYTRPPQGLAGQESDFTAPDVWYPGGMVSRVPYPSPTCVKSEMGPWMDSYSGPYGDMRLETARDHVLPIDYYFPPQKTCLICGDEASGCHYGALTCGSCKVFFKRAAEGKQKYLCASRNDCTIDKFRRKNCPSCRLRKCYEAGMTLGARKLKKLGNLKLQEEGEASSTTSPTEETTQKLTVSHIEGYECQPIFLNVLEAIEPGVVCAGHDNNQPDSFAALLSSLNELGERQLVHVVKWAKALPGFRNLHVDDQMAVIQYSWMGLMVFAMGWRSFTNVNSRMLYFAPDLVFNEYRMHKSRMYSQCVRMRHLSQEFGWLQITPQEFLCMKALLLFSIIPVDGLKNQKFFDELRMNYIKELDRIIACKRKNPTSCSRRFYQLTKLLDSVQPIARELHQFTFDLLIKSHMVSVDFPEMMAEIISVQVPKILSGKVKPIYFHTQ
Chain of Glucocorticoid receptor (Homo sapiens) (P04150 whole entry, looked up): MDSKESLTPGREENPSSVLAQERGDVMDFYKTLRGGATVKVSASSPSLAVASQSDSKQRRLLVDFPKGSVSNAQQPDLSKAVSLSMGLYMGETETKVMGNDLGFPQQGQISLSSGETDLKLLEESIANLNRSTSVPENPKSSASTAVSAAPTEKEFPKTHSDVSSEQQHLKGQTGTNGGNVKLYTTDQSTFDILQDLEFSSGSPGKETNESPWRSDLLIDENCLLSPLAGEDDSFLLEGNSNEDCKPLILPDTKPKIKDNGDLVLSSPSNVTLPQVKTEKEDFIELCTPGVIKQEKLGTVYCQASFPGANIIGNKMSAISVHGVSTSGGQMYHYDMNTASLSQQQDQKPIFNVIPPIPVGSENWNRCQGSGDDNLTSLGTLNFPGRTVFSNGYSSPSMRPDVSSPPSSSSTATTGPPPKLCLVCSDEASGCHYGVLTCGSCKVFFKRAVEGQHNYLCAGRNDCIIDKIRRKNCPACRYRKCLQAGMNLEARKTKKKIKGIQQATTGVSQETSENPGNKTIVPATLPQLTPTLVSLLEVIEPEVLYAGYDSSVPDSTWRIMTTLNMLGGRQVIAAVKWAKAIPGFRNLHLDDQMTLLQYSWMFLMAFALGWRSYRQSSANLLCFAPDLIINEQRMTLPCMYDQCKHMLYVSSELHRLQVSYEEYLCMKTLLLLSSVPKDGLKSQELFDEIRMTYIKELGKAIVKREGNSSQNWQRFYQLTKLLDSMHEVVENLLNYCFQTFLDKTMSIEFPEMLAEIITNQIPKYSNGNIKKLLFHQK
Chain of Peroxisome proliferator-activated receptor delta (Homo sapiens) (Q03181 whole entry, looked up): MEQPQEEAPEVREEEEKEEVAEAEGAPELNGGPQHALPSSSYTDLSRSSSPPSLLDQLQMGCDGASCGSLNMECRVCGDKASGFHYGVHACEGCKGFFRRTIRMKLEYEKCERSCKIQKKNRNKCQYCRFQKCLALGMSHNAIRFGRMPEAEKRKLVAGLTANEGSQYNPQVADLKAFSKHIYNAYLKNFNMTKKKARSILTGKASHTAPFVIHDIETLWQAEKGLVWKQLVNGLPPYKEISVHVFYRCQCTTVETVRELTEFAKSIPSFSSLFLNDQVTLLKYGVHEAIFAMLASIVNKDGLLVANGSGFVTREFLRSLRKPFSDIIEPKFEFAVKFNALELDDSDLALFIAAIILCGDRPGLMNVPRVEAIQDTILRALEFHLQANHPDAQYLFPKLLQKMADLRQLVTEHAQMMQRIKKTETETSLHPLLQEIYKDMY
Chain of Nuclear receptor subfamily 1 group I member 2 (Rattus norvegicus) (Q9R1A7 whole entry, looked up): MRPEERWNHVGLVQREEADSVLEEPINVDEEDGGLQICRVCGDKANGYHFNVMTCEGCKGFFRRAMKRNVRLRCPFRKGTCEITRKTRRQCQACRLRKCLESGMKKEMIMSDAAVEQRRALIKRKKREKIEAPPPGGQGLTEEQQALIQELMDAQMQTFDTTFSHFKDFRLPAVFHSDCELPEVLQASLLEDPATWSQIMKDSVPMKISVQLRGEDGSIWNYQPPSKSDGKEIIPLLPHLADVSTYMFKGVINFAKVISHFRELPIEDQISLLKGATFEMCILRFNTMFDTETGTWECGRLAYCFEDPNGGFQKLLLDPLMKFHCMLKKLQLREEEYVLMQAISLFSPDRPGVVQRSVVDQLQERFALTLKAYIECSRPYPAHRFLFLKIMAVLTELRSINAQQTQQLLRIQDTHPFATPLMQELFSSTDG

As for `CC1(C)C(C(=O)OC(C#N)c2cccc(Oc3ccccc3)c2)C1(C)C` (centres undefined), the Potency entry in [1] and in experiment [2] was “inactive” throughout. The max response in experiment [3] was -5.14%.
In the case of `COc1cc(OC)nc(NC(=O)NS(=O)(=O)c2ncccc2C(F)(F)F)n1`, the activation in experiment [4] is 3.3% (inactive). The Potency entry in experiment [5], in experiment [6], in experiment [2], in experiment [7] and in experiment [8] was “inactive” each time. The max response was -4.69% in experiment [3] and 0.924% (inactive) in [9]. Moreover, the molecule was called inactive in experiment [10].
As to `C=C(C)C(=O)OCC(CC)CCCC` (centres undefined), the Potency result in experiment [1], in experiment [6], in [7] and in experiment [11] was “inactive” throughout. Also, the max response in experiment [3] is -20.3%; in [9], -1.07% (inactive). In addition, the outcome in experiment [10] was inactive.
As for `C=CCOC(=O)C(C)(C)OC(=O)c1cc(-n2c(=O)cc(C(F)(F)F)n(C)c2=O)ccc1Cl`, the Potency entry in [1], in [6], in [2], in [7] and in experiment [8] was “inactive” throughout. For the same molecule, the max response in experiment [3] is -7.31%.
Consider `O=C(NC(=O)c1c(F)cccc1F)Nc1cc(Cl)c(OC(F)(F)C(F)C(F)(F)F)c(Cl)c1F` (centres undefined), for which the activation in experiment [4] was -3.76% (inactive). Also, the Potency entry in experiment [5], in [2], in experiment [7] and in experiment [8] was “inactive” throughout. Further, the max response in experiment [3] was 23%; in experiment [9], 9.17% (inactive). In addition, the Potency in [11] is 30.6 µM (active).
Take `CC1(C)CCC(Cc2ccc(Cl)cc2)C1(O)Cn1cncn1` (centres undefined): the Potency entry in experiment [1] and in experiment [8] was “inactive” each time. Further, the max response in experiment [3] is 16.6%.
Take `O=CNC(N1CCN(C(NC=O)C(Cl)(Cl)Cl)CC1)C(Cl)(Cl)Cl` (centres undefined): the activation in experiment [4] is 14.6% (inactive). Besides, the Potency entry in experiment [6], in experiment [2], in experiment [7] and in [8] was “inactive” throughout. Also, in experiment [3], the max response was -14.2%.
In the case of `CC1(C)[C@H](C(=O)O[C@H](C#N)c2cccc(Oc3ccccc3)c2)[C@@H]1C=C(Br)Br`, the activation in experiment [4] is -5.24% (inactive). The Potency result in experiment [5] and in experiment [2] was “inactive” each time.
Take `CCOc1cc(C(C)(C)C)ccc1C1COC(c2c(F)cccc2F)=N1` (centres undefined): the activation in experiment [4] was -19.9% (inactive). For the same molecule, the Potency entry in experiment [2] was “inactive”. Besides, the Potency in [11] was 12.2 µM (active).
Consider `CCOP(=O)(OCC)OC(Cl)C(Cl)(Cl)Cl` (centres undefined), for which the activation in experiment [4] was -3.01% (inactive). Also, the Potency entry in [6] and in experiment [2] was “inactive” each time. Moreover, the figures for the max response in [3] and in experiment [9] were -5.65% and 2.92% (inactive), respectively. In addition, the outcome in experiment [10] was inactive.
On to `CCCN(CCOc1c(Cl)cc(Cl)cc1Cl)C(=O)n1ccnc1`, for which the Potency result in experiment [6], in [2] and in experiment [7] was “inactive” in each case. The Potency was 44.7 µM (active) and inactive in experiment [8]; 30.6 µM (active) and 48.6 µM (active) in experiment [11].
For the molecule `CCNS(=O)(=O)C(F)(F)C(F)(F)C(F)(F)C(F)(F)C(F)(F)C(F)(F)C(F)(F)C(F)(F)F`, in experiment [4], the activation was 7.01% (inactive). Moreover, the Potency result in [7] and in experiment [8] was “inactive” each time. In addition, the figures for the max response in [3] and in experiment [9] were -3.73% and 2.04% (inactive), respectively. Moreover, the call in experiment [10] was inactive.
On to `N#Cc1cc(I)c(O)c(I)c1`, for which the activation in experiment [4] is 6.03% (inactive). The Potency entry in experiment [5] and in [2] was “inactive” each time. The figures for the max response in experiment [3] and in experiment [9] were 19.3% and -7.71% (inactive), respectively. Besides, the Potency in experiment [11] was 30.6 µM (active). Besides, in experiment [10], the molecule was classed as inactive.
Take `O=C1C=CC(=O)c2ccccc21`: the activation in experiment [4] was 0.338% (inactive). Besides, the Potency entry in experiment [7] and in experiment [8] was “inactive” each time. The figures for the max response in experiment [3] and in experiment [9] were 12.1% and 2.78% (inactive), respectively. In experiment [11], the Potency was 54.5 µM (active). Besides, in experiment [10], the result was inactive.
Take `C[C@H]1[C@H](c2ccc(Cl)cc2)SC(=O)N1C(=O)NC1CCCCC1`: in [4], the activation is -15.6% (inactive). In addition, in experiment [6], the Potency result was “inactive”. The Potency in experiment [11] is 54.5 µM (active).
Turning to `CCCCOCCOC(C)=O`, the Potency result in experiment [6], in experiment [2], in experiment [7] and in [8] was “inactive” throughout. The max response in experiment [3] was -13.2%; in [9] it was 2.29% (inactive). For the same molecule, the molecule was called inactive in [10].
On to `C=CC(=O)OCC(CC)(COC(=O)C=C)COC(=O)C=C`, for which the activation in experiment [4] was -16.7% (inactive). The Potency in experiment [6] is 44.7 µM (active); in experiment [11], 34.4 µM (active). The max response in experiment [9] was -14.4% (inactive).
Consider `CCC(C)(NC(=O)c1cc(Cl)c(C)c(Cl)c1)C(=O)CCl` (centres undefined), for which the Potency result in experiment [6] and in experiment [7] was “inactive” each time. Further, the max response in experiment [9] is 1.32% (inactive).
On to `N#Cc1cc(Br)c(O)c(Br)c1`, for which the Potency result in experiment [6] and in experiment [7] was “inactive” throughout. The max response was -9.28% in experiment [3] and -9.3% (inactive) in experiment [9]. The Potency in [11] was 61.1 µM (active). In addition, the result in experiment [10] was inactive.
For the molecule `CCCCCCCCCCCCC1=C(OC(C)=O)C(=O)c2ccccc2C1=O`, the activation in experiment [4] is -4.72% (inactive). The max response in experiment [9] was 0.383% (inactive). Moreover, the molecule was called inactive in [10].
With `CCN(CC)C(=O)SCc1ccc(Cl)cc1`, the Potency result in experiment [6], in experiment [7] and in experiment [8] was “inactive” throughout. Moreover, the values for the max response in experiment [3] and in experiment [9] were 0.303% and 1.53% (inactive), respectively.
As for `CCNc1nc(NC(C)C)nc(OC)n1`, the Potency entry in experiment [6], in [2], in experiment [7] and in [11] was “inactive” in each case. Further, the results for the max response in [3] and in experiment [9] were -5.81% and 0.846% (inactive), respectively. Also, the molecule was called inactive in experiment [10].
Consider `CC(Oc1cccc(Cl)c1)C(=O)O` (centres undefined), for which the Potency result in experiment [6], in [2], in [7], in [8] and in [11] was “inactive” in each case. The max response in experiment [3] was -3.83%; in experiment [9] it was -1.92% (inactive). For the same molecule, in [10], the outcome was inactive.
With `CCSC(=O)N(CC)C1CCCCC1`, the Potency entry in experiment [6], in experiment [7] and in [8] was “inactive” throughout. For the same molecule, the max response was -3.68% in experiment [3] and -10.9% (inactive) in experiment [9]. Also, the result in experiment [10] was inactive.
On to `COC(C)(C)CCC[C@H](C)C/C=C/C(C)=C/C(=O)OC(C)C`, for which the activation in experiment [4] was -8.45% (inactive). In addition, the max response in experiment [3] turned out to be 10.5%. In addition, in experiment [11], the Potency was 68.6 µM (active).

For the origin of these results see PubChem BioAssay (NCATS).
